# Source: the supplement of paper PMC8728848
# About 410 targets per protein were measured; listed, in parts, are those with the strongest signals and a random draw of the rest.
# Columns and labels:
# Assay in all cases: glycan array binding signal (z-score within array); higher = stronger binding
# Conditions in all cases: glycan notation: IUPAC condensed, linker removed
# [1] = target: Fuc(a1-2)Gal
# Method in brief: (§1)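 The Consortium for Functional Glycomics database supplied 3228 glycan arrays, of which those lacking an available protein sequence were dropped. The binding signal, a within-array Z-score, was averaged across arrays of the same protein sequence and across linkers. Negative scores can be read as non-binding.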
# [2] = target: Fuc(a1-2)Gal(b1-4)GlcNAc(b1-2)Man(a1-3)[Fuc(a1-2)Gal(b1-4)GlcNAc(b1-2)Man(a1-6)]Man(b1-4)GlcNAc(b1-4)[Fuc(a1-6)]GlcNAc
# Method in brief: as §1
# [3] = target: Fuc(a1-2)Gal(b1-4)GlcNAc(b1-6)GalNAc
# Method in brief: as §1
# [4] = target: Fuc(a1-2)Gal(b1-4)[Fuc(a1-3)]GlcNAc(b1-3)Gal(b1-4)[Fuc(a1-3)]GlcNAc(b1-3)Gal(b1-4)[Fuc(a1-3)]GlcNAc
# Method in brief: as §1
# [5] = target: Fuc(a1-2)Gal6S(b1-3)GlcNAc6S
# Method in brief: as §1
# [6] = target: Fuc(a1-2)[Gal(a1-3)]Gal(b1-3)GlcNAc
# Method in brief: as §1
# [7] = target: Fuc(a1-2)[Gal(a1-3)]Gal(b1-4)GlcNAc
# Method in brief: as §1
# [8] = target: Fuc(a1-2)[Gal(a1-3)]Gal(b1-4)GlcNAc(b1-2)Man(a1-3)[Fuc(a1-2)[Gal(a1-3)]Gal(b1-4)GlcNAc(b1-2)Man(a1-6)]Man(b1-4)GlcNAc(b1-4)[Fuc(a1-6)]GlcNAc
# Method in brief: as §1
# [9] = target: Fuc(a1-2)[GalNAc(a1-3)]Gal(b1-4)GlcNAc(b1-2)Man(a1-3)[Fuc(a1-2)[GalNAc(a1-3)]Gal(b1-4)GlcNAc(b1-2)Man(a1-6)]Man(b1-4)GlcNAc(b1-4)GlcNAc
# Method in brief: as §1
# [10] = target: Fuc(a1-3)[Gal(b1-4)]GlcNAc(b1-6)[Gal(b1-3)GlcNAc(b1-3)]Gal(b1-4)Glc
# Method in brief: as §1
# [11] = target: Gal(a1-3)Gal(b1-4)GlcNAc(b1-2)Man(a1-3)[Gal(a1-3)Gal(b1-4)GlcNAc(b1-2)Man(a1-6)]Man(b1-4)GlcNAc(b1-4)GlcNAc
# Method in brief: as §1
# [12] = target: Gal(a1-3)Gal(b1-4)GlcNAc(b1-3)GalNAc
# Method in brief: as §1
# [13] = target: Gal(b1-2)Gal
# Method in brief: as §1
# [14] = target: Gal(b1-3)Gal
# Method in brief: as §1
# [15] = target: Gal(b1-3)GlcNAc
# Method in brief: as §1
# [16] = target: Gal(b1-3)GlcNAc(b1-3)Gal(b1-4)GlcNAc
# Method in brief: as §1
# [17] = target: Gal(b1-3)GlcNAc(b1-3)Gal(b1-4)GlcNAc(b1-3)Gal(b1-4)GlcNAc(b1-2)[Gal(b1-3)GlcNAc(b1-3)Gal(b1-4)GlcNAc(b1-3)Gal(b1-4)GlcNAc(b1-6)]Man(a1-6)[Gal(b1-3)GlcNAc(b1-3)Gal(b1-4)GlcNAc(b1-3)Gal(b1-4)GlcNAc(b1-2)Man(a1-3)]Man(b1-4)GlcNAc(b1-4)[Fuc(a1-6)]GlcNAc
# Method in brief: as §1
# [18] = target: Gal(b1-3)[Fuc(a1-4)]GlcNAc
# Method in brief: as §1
# [19] = target: Gal(b1-3)[Fuc(a1-4)]GlcNAc(b1-2)Man
# Method in brief: as §1
# [20] = target: Gal(b1-3)[GlcNAc(b1-6)]GalNAc
# Method in brief: as §1
# [21] = target: Gal(b1-4)GlcNAc
# Method in brief: as §1
# [22] = target: Gal(b1-4)GlcNAc(b1-2)Man(a1-3)[GlcNAc(b1-4)][Gal(b1-4)GlcNAc(b1-2)Man(a1-6)]Man(b1-4)GlcNAc(b1-4)GlcNAc
# Method in brief: as §1
# [23] = target: Gal(b1-4)GlcNAc(b1-2)[Gal(b1-4)GlcNAc(b1-4)]Man(a1-3)[Gal(b1-4)GlcNAc(b1-2)[Gal(b1-4)GlcNAc(b1-6)]Man(a1-6)]Man(b1-4)GlcNAc(b1-4)GlcNAc
# Method in brief: as §1
# [24] = target: Gal(b1-4)GlcNAc(b1-3)Gal(b1-4)Glc
# Method in brief: as §1
# [25] = target: Gal(b1-4)GlcNAc(b1-3)Gal(b1-4)GlcNAc(b1-3)[Gal(b1-4)GlcNAc(b1-3)Gal(b1-4)GlcNAc(b1-6)]GalNAc
# Method in brief: as §1
# [26] = target: Gal(b1-4)GlcNAc(b1-3)GalNAc
# Method in brief: as §1
# [27] = target: Gal3S(b1-3)GalNAc
# Method in brief: as §1
binder,measurement,setting,value
"Tp0751, 83732 (protein) MSYYHHHHHHLESTSLYKKAGFQHGHVPPRRIPPHDTFGALPTAALPSNARDTAAHPSDTADNTSGSSTTTDPRSHGNAPPAPVGGAAQTHTQPPVQTAMRIALWNRATHGEQGALQHLLAGLWIQTEISPNSGDIHPLLFFDREHAEITFSRASVQEIFLVDSAHTHRKTVSFLTRNTAISSIRRRLEVTFESHEVIHVRAVEDVARLKIGSTSMWDGQYTRYHAGPASAPSP",glycan array binding signal (z-score),[1],-0.265
same,glycan array binding signal (z-score),[2],1.64
same,glycan array binding signal (z-score),[3],-0.071
same,glycan array binding signal (z-score),[4],0.013
same,glycan array binding signal (z-score),[5],1.11
same,glycan array binding signal (z-score),[6],1.77
same,glycan array binding signal (z-score),[7],0.066
same,glycan array binding signal (z-score),[8],-0.276
same,glycan array binding signal (z-score),[9],0.638
same,glycan array binding signal (z-score),[10],0.413
same,glycan array binding signal (z-score),[11],0.262
same,glycan array binding signal (z-score),[12],-0.025
same,glycan array binding signal (z-score),[13],2.31
same,glycan array binding signal (z-score),[14],0.017
same,glycan array binding signal (z-score),[15],-0.323
same,glycan array binding signal (z-score),[16],-0.382
same,glycan array binding signal (z-score),[17],-0.07
same,glycan array binding signal (z-score),[18],-0.004
same,glycan array binding signal (z-score),[19],-0.163
same,glycan array binding signal (z-score),[20],-0.373
same,glycan array binding signal (z-score),[21],0.21
same,glycan array binding signal (z-score),[22],-0.493
same,glycan array binding signal (z-score),[23],0.31
same,glycan array binding signal (z-score),[24],-0.441
same,glycan array binding signal (z-score),[25],1.78
same,glycan array binding signal (z-score),[26],-0.427
same,glycan array binding signal (z-score),[27],3.13
